# PubChem BioAssay AID1259415 (National Center for Advancing Translational Sciences (NCATS), 2018)
# In all, about 410,000 compounds went through this assay and about 18,000 (4.4%) were called active. About 7% were inconclusive and are not listed. What follows is part of a selection rich in actives, with near analogues and random picks from the rest. Unmarked numbers belong to inactive results. Rule as the data show it: active = activity change below about -60%; inconclusive = no clear call, values can overlap the other calls; inactive = above about -39%.
# Assay: qHTS Assay for inhibitors of the human cytomegalovirus (HCMV)
# Details: HFF cells, HCMV-luciferase reporter, 72 h; at 57.5 µM; hits give low values
# How it was run: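 Cell-based, HFFs, 1000 cells/well, 16 h 37C; cpds in DMSO + HCMV-luc, MOI 1 PFU/cell; 72 h 37C; OneGlo luminescence after 5 min RT; norm. to buffer vs Salinomycin 10uM.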
# % is scaled to controls: 0 for no effect and ±100 for the full control effect.
row,SMILES,"activity change, negative = inhibition"
1,CCNC(=O)c1cc2n(n1)CCCN(Cc1ccc(C)cc1)C2=O,-3.42%
2,COc1cc(C(=O)NNC(=O)c2ccc(S(=O)(=O)N3CCCCC3)cc2)cc(OC)c1OC,41.5%
3,O=C(Nc1ccc2ccccc2c1)Nc1ccc2snnc2c1,-97.2% (active)
4,Cc1ccc(/C=C/C(=O)Nc2ccc([N+](=O)[O-])c(NC(=O)/C=C/c3ccc(C)o3)c2)o1,-77% (active)
5,CCN(CC(=O)NC(=O)NCc1ccccc1)Cc1nc2ccccc2c(=O)[nH]1,5.98%
6,CCN1CCN(c2ccc([N+](=O)[O-])cc2C#N)CC1,-36.6%
7,O=c1[nH]c(=O)n(CCc2ccc(F)cc2)c(O)c1/C=N/N1CCCCC1,-4.21%
8,CCOC(=O)CSc1nnc(CNC(=O)Cc2ccccc2)n1-c1ccccc1OC,-26.6%
9,COc1ccccc1NC(=O)c1oc2ccccc2c1NC(=O)COc1ccccc1OC,2.62%
10,O=C(CSc1nc(=O)n2ccccc2n1)Nc1ccc2c(c1)OCCO2,-0.0406%
11,Cc1ccc(C)c(N2CCN(C(=O)CCc3c(C)nc4c(c3C)c(=O)n(C)c(=O)n4C)CC2)c1,-21.4%
12,COc1cccc(NC(=O)c2csnn2)c1,24.9%
13,COc1ccc(OC)c(-c2csc(-c3c(N)c(C(=O)c4ccccc4)n4ccccc34)n2)c1,5.78%
14,CCOc1ccccc1N(C)C(=O)c1cc2c(s1)-c1ccccc1OC2,2.75%
15,CCOC(=O)NN1C(=O)c2ccccc2NC1c1cccc(O)c1 (centres undefined),-96.9% (active)
16,CC(=CCOc1ccc2ccc(=O)oc2c1)C1=CC(=O)C(C)(C)O1,-76.5% (active)
17,Cc1nnsc1C(=O)N/N=C/c1cccc(C(F)(F)F)c1,-22.9%
18,CCCCn1cc(S(=O)(=O)c2ccc(OCC)cc2)c(=O)c2cc(OC)c(OC)cc21,44.7%
19,COc1ccccc1CNC(=O)CS(=O)(=O)c1cccc2nsnc12,22.9%
20,COc1ccc(N2CCN(C(=O)c3cccs3)CC2)cc1,57.6%
21,Cc1ccccc1CNC(=O)c1cccc(NC(=O)c2nsc3ccccc23)c1,66.7%
22,COc1cccc(NC(=O)Cn2c(=O)cc(C)c3c(C)nn(-c4cccc(F)c4)c32)c1,2.05%
23,CC(C)(Oc1ccc(C2CC2(Cl)Cl)cc1)C(=O)O (centres undefined),-0.36%
24,COc1ccc2cc(CNc3ccc(OC)c(OC)c3)c(=O)n(CC(=O)Nc3ccccc3F)c2c1,9.9%
